Screening data from PubChem.
A selection: hits, their analogues and other compounds. The true share with any hit is near 0.31%.
TRPV1 ag: agonists of human vanilloid receptor 1 (TRPV1); Q8NER1; TRPV1-expressing cells, Fluo-8 calcium influx, agonist mode; activation, % at 8.33 µM; 320,000 tested, 0.19% active; in the data active = activation above about 80%; inconclusive = between about 30% and that limit; note: 0% is about no effect
Target sequence (Q8NER1 whole entry, looked up): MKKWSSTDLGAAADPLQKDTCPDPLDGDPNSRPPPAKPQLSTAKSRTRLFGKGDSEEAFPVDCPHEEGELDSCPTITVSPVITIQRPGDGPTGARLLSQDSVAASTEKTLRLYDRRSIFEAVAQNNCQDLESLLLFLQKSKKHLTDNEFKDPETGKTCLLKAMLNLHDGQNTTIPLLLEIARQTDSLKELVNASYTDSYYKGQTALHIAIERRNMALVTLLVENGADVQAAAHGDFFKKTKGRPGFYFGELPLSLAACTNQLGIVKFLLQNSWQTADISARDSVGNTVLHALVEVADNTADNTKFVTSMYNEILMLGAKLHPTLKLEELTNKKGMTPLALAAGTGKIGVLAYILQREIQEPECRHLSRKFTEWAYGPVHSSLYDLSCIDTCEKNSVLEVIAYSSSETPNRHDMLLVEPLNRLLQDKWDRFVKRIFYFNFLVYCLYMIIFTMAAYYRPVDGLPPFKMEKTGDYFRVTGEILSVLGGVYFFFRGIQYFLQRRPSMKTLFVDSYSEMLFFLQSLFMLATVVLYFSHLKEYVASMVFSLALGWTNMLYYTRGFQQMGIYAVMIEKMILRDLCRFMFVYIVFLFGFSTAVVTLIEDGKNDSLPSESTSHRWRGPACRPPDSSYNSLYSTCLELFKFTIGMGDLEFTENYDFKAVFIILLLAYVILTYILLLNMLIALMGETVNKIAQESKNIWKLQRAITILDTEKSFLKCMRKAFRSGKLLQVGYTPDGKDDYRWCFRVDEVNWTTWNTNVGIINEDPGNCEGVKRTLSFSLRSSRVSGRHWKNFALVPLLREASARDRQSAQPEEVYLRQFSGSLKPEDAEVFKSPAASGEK
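Fluo-8 calcium influx in TRPV1-expressing cells, kinetic read (ex 480/em 520 nm). Compound added and read 3 min for agonist activity, followed by capsaicin at EC20 final and 2 min further read for enhancement.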
TRPML1 agonist: agonists of human TRPML1 channel; activation, % (no concentration beside the values); 410,000 tested, 0.12% active; Q9GZU1; TRPML1-expressing cells, Ca2+ dye fluorescence, FDSS; in the data active = activation above about 50%; inconclusive = mostly about 30% to 49%; note: 0% is about no effect
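Agonist activity was taken from a 110 s kinetic Ca2+ dye read on the FDSS after pinning compounds onto TRPML1-DL cells. The cells were seeded at 1,500/well with Tet inducer, incubated about 16 h, then dye-loaded at room temperature.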
TRPV1 PAM: potentiators of human vanilloid receptor 1 (TRPV1) | TRPV1-expressing cells, Fluo-8 calcium influx, capsaicin EC20 potentiation | potentiation, % at 8.33 µM | 320,000 tested, 0.02% active | AID 540277; in the data active = potentiation above about 80%; inconclusive = between about 30% and that limit; note: 0% is about no effect
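Fluo-8 calcium influx in TRPV1-expressing cells, kinetic read (ex 480/em 520 nm). Compound added and read 3 min for agonist activity, followed by capsaicin at EC20 final and 2 min further read for enhancement.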
TRPML1 inh: blocks the human TRPML1 channel. 390,000 tested, 0.02% active. Q9GZU1. TRPML1-inducible cells, Ca2+ dye fluorescence, FDSS; active compounds read low; inhibition of EC80 agonist-evoked calcium signal. activity change, negative = inhibition, % (no concentration beside the values). AID 624415; in the data active = activity change below about -50%; inconclusive = between about -30% and that limit;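 note: stimulus is agonist 54-4 at its EC80 concentration; % is set by controls: 0 for no effect and ±100 for the full control effect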
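Calcium fluorescence in TRPML1-DL cells induced overnight with Tet: a 110 s read after compound pin addition, then a 110 s antagonist read after challenge with 54-4 at 4 uM final (EC80).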
Active calls of the source: *; ? = inconclusive; / = not tested or not shown; ! = not active in a repeat.

SMILES	TRPV1 ag	TRPML1 agonist	TRPV1 PAM	TRPML1 inh
CCOc1ccccc1CNc1nc2ccccc2n1C	6	-1	84*	6
COc1cccc(Nc2ncnc3c2cnn3-c2cccc(C)c2)c1	23	0	-24	10
COc1ccc(C(=O)Nc2ccc(C3(C#N)CCCC3)cc2)cc1	89*	0	-29	-2
O=c1oc2cc(O)ccc2cc1-c1nc2c(s1)CCc1ccccc1-2	83*	83*	-13	-6
CN1CCN(C(c2ccccc2)c2nnnn2C(C)(C)C)CC1 (configuration not stated)	/	-1	/	/
C=C(Br)COC(c1ccco1)[C@H](Cc1ccccc1)NC(=O)OC(C)(C)C (some centres not stated)	/	3	/	/
CCCCCCCCN1[C@@H](CC(C)=O)c2ccc(/C=C/C(C)=O)cc2S1(=O)=O	/	0	/	/
Cc1ccc(-n2ncc(C(=O)NCCN3CCc4ccccc4C3)c2C2CCNCC2)cc1C	/	0	/	3
c1ccc2c(c1)oc1c(Nc3ccc4c(c3)OCCO4)ncnc12	83*	3	2	14
COC(=O)c1[nH]c2ccc(C)cc2c1NC(=O)CN1CCCC(C)(C)C1	89*	0	-12	33
N#CC(C#N)=Cc1ccc(NC(=O)c2ccc(Br)cc2)cc1	113*	2	-13	49
O=C(COC(=O)C12CC3CC(CC(C3)C1)C2)Nc1ccc2[nH]c(=O)[nH]c2c1	92*	0	-2	12
CC1CCN(S(=O)(=O)c2ccc(C(C)C)cc2)CC1	-2	115*	0	-10
CCOC(=O)c1[nH]c(C)c(CCC(=O)N2CCN(c3cc(C)ccc3C)CC2)c1C	/	2	/	44
CC1CCN(C(=O)CSc2c(C(C)C)cnc3c2c(=O)n(C)c(=O)n3C)CC1	/	2	/	-19
CC(C)(C)n1ncc2c(=O)n(Cc3cccc(OC(F)F)c3)cnc21	/	2	/	31
O=C(NCC1COc2ccccc2O1)c1ccc(Br)s1 (configuration not stated)	85*	2	16	-9
Cc1cc(/C=C2/C(=O)N(C)C(=S)N2C)ccc1N1CCCC1	20	?	16	-7
Cc1nc(Nc2cccc(F)c2)c2oc3ccccc3c2n1	99*	1	17	14
O=C(NC1CC(=O)N(c2ccc(Cl)cc2)C1)C(=O)c1c[nH]c2ccccc12 (configuration not stated)	/	0	/	3
Cc1nc(Nc2ccc(Cl)cc2)c2oc3ccccc3c2n1	5	1	1	18
CCOC(=O)/C(=C\C=C1/Sc2cc(OCC)c(OCC)cc2N1CC)C(C)=O	?	89*	-14	9
COc1ccc(C(=O)N(C)C2CCCN(Cc3ccccc3F)C2)cc1OC (configuration not stated)	-3	-1	82*	4
O=C(Nc1ccc(Cl)cc1)c1ccc2ncsc2c1	?	0	-7	-2
O=C(c1ccc(Br)s1)N1CCN(Cc2ccc3c(c2)OCO3)CC1	?	-1	2	-51*
SMILES	TRPV1 ag	TRPML1 agonist	TRPV1 PAM	TRPML1 inh
CCCC(=O)N(c1ccc2oc3c(c2c1)CCCC3)S(=O)(=O)c1ccc(CC)cc1	/	64*	/	-25
CCCn1c(C(C)Nc2nc(-c3cc(Cl)c(N)c(Cl)c3)cs2)nc2cc(Cl)c(N3CCCCC3)cc21 (configuration not stated)	86*	-1	17	-3
NC(=O)c1cc2ccc(O)cc2oc1=NCc1ccccc1	22	59*	1	-15
COc1ccc(CN2CC[C@H]3C=CC[C@@H](C(=O)Nc4ccccc4)[C@H]3C2=O)cc1OC	/	-1	/	/
Cc1ccc2oc(C(=O)N3CCC(c4nc5ccccc5s4)CC3)c(C)c2c1	/	54*	/	-12
O=C1c2cccc3c(N4CCCCC4)ccc(c23)C(=O)N1c1ccc(O)cc1	?	?	-3	15
CCC(C)(C)c1ccc(OCC(=O)Nc2ccncc2)cc1	90*	0	-7	14
COc1cccc(NC(=O)Nc2ccc(C(C)(C)C)cc2)c1	82*	-1	-3	4
Cc1cc(NC(=O)CSc2nnc3c(C)cc4c(C)ccc(C)c4n23)no1	-1	1	19	-5
O=C(c1ccc(-c2cccc(C(F)(F)F)c2)o1)N1CCOCC1	86*	2	-18	6
CCOCCCNC(=O)c1ccc2c(=O)n(CCCOCC)c(=S)[nH]c2c1	-1	1	-8	-5
COc1ccccc1N1N=C(c2ccc([N+](=O)[O-])cc2)CC1c1ccccc1 (configuration not stated)	6	69*	9	-16
Cc1ccc(C(=O)OCc2cc(=O)n3nc(-c4cccs4)sc3n2)cc1	/	-1	/	8
Cc1cc(C)cc(Nc2ncnc3nc[nH]c23)c1	?	1	-6	-1
COc1cc(/C=C/c2ccnc3ccccc23)ccc1N(C)C	/	58*	/	/
Cc1ccc(NC(=O)c2ccc(S(=O)(=O)N3CCCC3)cc2)nc1	86*	-1	5	0
CCCCCCCCCC[n+]1cccc2cc(Br)ccc21	/	0	/	/
CC(C)CC(=O)N1C/C=C\C[C@@H](c2ccc(Cl)cc2)N(Cc2ccc(Cl)cc2)C(=O)[C@@H]1Cc1ccccc1	/	0	/	/
Cc1c(N=c2scc(-c3ccccc3)n2C)c(=O)n(-c2ccccc2)n1C	5	0	95*	-7
CC(C)(C)c1ccc(/C=N/OCC(=O)NCc2ccc(F)cc2)cc1	92*	3	1	-4
CC(C)(C)c1ccc(OCC(=O)Nc2ccncc2)c(Br)c1	97*	/	-3	/
COc1cc(N)c(N)cc1OC	/	0	/	/
O=S(=O)(c1ccc2c(c1)CCCC2)N1CCN(c2nc(-c3ccccc3)nc3ccccc23)CC1	/	0	/	/
Cc1ccc(S(=O)(=O)N(CC(O)Cn2c3ccccc3c3ccccc32)c2cccc(C(=O)NCCO)c2)cc1 (configuration not stated)	/	1	/	-6
COc1ccc(NC(=O)c2ccc3c(c2)CCN3S(C)(=O)=O)cc1	/	0	/	-12
SMILES	TRPV1 ag	TRPML1 agonist	TRPV1 PAM	TRPML1 inh
CCN(CC)c1ccc(/C=C/c2ccnc3ccccc23)cc1	/	54*	/	/
Cc1ccc2c(c1)c1c3n2CCN(C(=O)c2ccc(C(F)(F)F)cc2)C3CCC1 (configuration not stated)	/	56*	/	-28
Cc1ccccc1C(=O)n1nc(-c2ccco2)nc1NCc1cccs1	/	1	/	-4
CC(C)(C)c1cc(CCC(=O)Nc2ccncc2)cc(C(C)(C)C)c1O	/	0	/	6
CCSC(=O)N1CCN(/[N+]([O-])=N/Oc2ccc([N+](=O)[O-])cc2[N+](=O)[O-])CC1	/	1	/	30
Cc1cc(Br)ccc1NC(=O)c1cc2c(=O)n(C)c3cc(Cl)ccc3c2s1	/	0	/	-5
COc1ccc(OC)c2c1CCC1(C2)NC(=O)NC1=O (configuration not stated)	/	-1	/	/
CN(C)c1ccc(/C=C/c2ncnc3ccccc23)cc1	/	82*	/	/
N#C/C(=C/c1ccc(N2CCCCC2)o1)C(=O)Nc1ccc2ccccc2c1	?	51*	9	1
CN(C)/[N+]([O-])=N/Oc1ccc([N+](=O)[O-])cc1[N+](=O)[O-]	/	1	/	-13
